This is part of a sample that, as a whole, favours compounds with a hit. Of some 83,000 tested, about 20% had one in any assay.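 Method: cells in 96-well plates; compound added at one concentration; 48 h incubation; percent growth measured; values under 10 scored active.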 Values without a mark were called inactive. Activity calls are given as the source filed them.
What follows are compounds tested on MDA-MB-468 breast (assay: NCI-60 one-dose screen, 48 h (100 = growth as untreated, 0 = no growth, -100 = all killed)). Conditions: 10 µM unless noted.

SMILES	growth
C=C1C(=O)O[C@H]2[C@H]1CC/C(COC(=O)C(=O)c1cn(Cc3ccccc3)c3ccccc13)=C\CC[C@@]1(C)O[C@@H]21	-60.5% (active)
COc1ccc(/C=C(/C(=O)N2CCCC2)c2cc(OC)c(OC)c(OC)c2)cc1N	-4.72% (active)
C/C(=C\c1ccn(-c2ccc(N)cc2)n1)[C@@H]1C[C@@H]2O[C@]2(C)CCC[C@H](C)[C@H](O)[C@@H](C)C(=O)C(C)(C)[C@@H](O)CC(=O)O1	13.9%
Oc1c(O)c(Cl)c(Cl)c(Cl)c1Cl	74.2%
O=[N+]([O-])c1cnc[nH]1	108%
COC(=O)[C@@H](C)C[C@H](Cc1ccc(F)cc1)NC(=O)c1csc([C@@H](C[C@H](C(C)C)N(C)C(=O)[C@@H](NC(=O)[C@H]2CCCCN2C)C(C)C)OC(C)=O)n1	21%
CC/C(=C/c1ccc(OC)cc1)[N+](=O)[O-]	-56.6% (active)
Brc1ccc2c(c1)c(-c1nc(-c3c[nH]c4ncccc34)cs1)cn2CCN1CCOCC1	34.2%
NC(=O)c1cc([N+](=O)[O-])c(Cl)c([N+](=O)[O-])c1Cl	-84.9% (active)
C[C@]12CCc3sc(NCCc4ccccc4)nc3C1=CC[C@@H]1[C@@H]2CC[C@]2(C)C(=O)CC[C@@H]12	32.9%
COC(=O)[C@@H](C)C[C@H](Cc1ccccc1)NC(=O)c1nc([C@@H](C[C@H](C(C)C)N(C)C(=O)[C@@H](NC(=O)[C@H]2CCCCN2C)C(C)C)OC(C)=O)sc1C	53.2%
CC(C)=CCc1c2c(c(O)c3c1O[C@]14C(=C[C@@H]5C[C@H]1C(C)(C)O[C@@]4(C/C=C(/C)C(=O)O)C5=O)C3=O)C=CC(C)(C)O2	-80.8% (active)
Fc1ccc(C2=NN(c3ccccc3)C(c3sc(N(CCCl)CCCl)nc3Cl)C2)cc1 (stereo not given)	81.4%
COc1ccc(C2=CC(c3ccc(OC)c(OC)c3)c3c(c4ccccc4oc3=O)O2)cc1OC (stereo not given)	-8.37% (active)
CC(C)CCC1C(=O)NC(=O)NC1=O	114%
NNc1ccccc1	109%
O=NNc1ccccn1	78.5%
COc1cc(/C=C\[N+](=O)[O-])ccc1OCc1ccccc1	6.8% (active)
CC1(C)N=C(N)N=C(N)N1c1ccc(CCCCc2ccc(S(=O)(=O)F)cc2)cc1	-3.5% (active)
CCN(CC)CCOc1c(C(C)C)cccc1C(C)C	88.1%

SMILES	growth
COc1cc([C@@H]2c3cc4c(c(O)c3C[C@H]3COC(=O)[C@@H]32)OCO4)cc(OC)c1OC	5.12% (active)
O=C(CI)Nc1ccc(Br)cc1	79.1%
Oc1cc(Cl)ccc1Oc1ccc(Cl)cc1Cl	7% (active)
O=[N+]([O-])c1cc(Cl)c(Cl)c([N+](=O)[O-])c1Cl	9.01% (active)
CCCCC1(CCC)C(=O)NC(=S)NC1=O	98.7%
COc1ccc([As]=[As]c2ccc(OC)c(NCS(=O)(=O)O)c2)cc1NCS(=O)(=O)O (stereo not given)	-54.2% (active)
c1ccc2c(c1)sc1ccccc12	97.2%
ClCCN(CCCl)c1ccc(C=NCCc2c[nH]c3ccccc23)cc1	-16.7% (active)
CCOC(=O)N[C@H]1CCc2c(Br)c(OC)c(OC)c(OC)c2-c2ccc(SC)c(=O)cc21	-14.7% (active)
COC(=O)[C@@H](C)C[C@H](Cc1ccccc1)NC(=O)c1csc([C@@H](C[C@H](C(C)C)N(C)C(=O)[C@@H](NC(=O)[C@H]2CCCN2C)C2CC2)OC(C)=O)n1	-9.22% (active)
C=CC[PH+](c1ccccc1)c1ccccc1.C=CC[PH+](c1ccccc1)c1ccccc1.[Cl][Pt][Cl]	-20.5% (active)
C[C@@H]1CCC/C=C/[C@H]2C[C@@H](O)C[C@@H]2[C@@H](O)/C=C/C(=O)O1	-21.4% (active)
COc1cc(/C=C/[N+](=O)[O-])cc(Br)c1OC	-34.7% (active)
COc1cc2c(O[C@@H]3OC[C@H](OC(C)=O)[C@H](OC(C)=O)[C@H]3O)c3c(c(-c4ccc5c(c4)OCO5)c2cc1OC)C(=O)OC3	55.4%
ClC1=C(Cl)C(Cl)(C2(Cl)C(Cl)=C(Cl)C(Cl)=C2Cl)C(Cl)=C1Cl	-59.2% (active)
CC[C@H](C)[C@H](NC(=O)N[C@@H](C)c1ccccc1)C(=O)N(C)[C@H](C[C@@H](OC(C)=O)c1nc(C(=O)N[C@@H](Cc2ccccc2)C[C@H](C)C(=O)OC)cs1)C(C)C	-0.266% (active)
O=[N+]([O-])c1ccc(P(=O)(O)O)cc1	102%
CCCCCCC(=O)NC1=C(N2CC2)C(=O)C(NC(=O)CCCCCC)=C(N2CC2)C1=O	23.2%
CS(=N)(=O)CCC(N)C(=O)O (stereo not given)	106%
CC(=O)OCc1cc[c]([Hg][Cl])o1	21%
